The panel holds about 83,000 compounds, 20% with a hit somewhere; the sample as a whole holds those more often.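 The endpoint reported here, percent growth, reads 100 for growth as untreated, 0 for no net growth and -100 for all cells dead.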 A number with no mark means an inactive call. Active and inactive are the calls of the source. The calls were made as follows: active = growth percent below 10; inactive = the rest.

For this experiment, the system named is U251 CNS. The experiment is described as follows: NCI-60 one-dose screen, 48 h (100 = growth as untreated, 0 = no growth, -100 = all killed). Conditions: 10 µM unless noted.
Regarding `NC(=O)c1c(NC(=O)c2ccc(Cl)cc2)sc2c1CCC(=O)C2`, the growth was 24%.

Consider `COc1ccc(/C(C)=C(\c2ccc(OCCN3CCCCCC3)cc2)c2ccc(OC(=O)c3ccccc3)cc2)cc1`, for which the growth is 31.7%.

As to `Clc1ccc(-c2cn3ccsc3n2)c(Cl)c1Cl`, the growth was 91%.

Turning to `COc1ccc(Cl)cc1Nc1nc(C(F)(F)F)ccc1C(=O)N/N=C/c1ccccc1Cl`, the growth is -25.8% (active).

In the case of `Cc1cc(C)cc(Nc2ccc([N+](=O)[O-])c(NCCN3CCOCC3)n2)c1`, the growth was 20.8%.

As for `C=CCn1c(SCC(=O)Nc2ccc(C(=O)/C=C/c3cc(OC)c(OC)c(OC)c3)cc2)nnc1-c1cc(-c2ccc(OC)cc2)nc2ccccc12`, the growth is 88.3%.

In the case of `C#CCOc1cccc(-c2ncc3cc(NC(=O)CCl)ccc3n2)c1`, the growth is -95.7% (active).

Consider `Cn1cc(-c2nn3cc(-c4ccccc4)nc3s2)c2ccccc21`, for which the growth is 77.9%.

In the case of `Cc1cc2nc3c4ccccc4n(CCN(C)C)c3nc2cc1C`, the growth is 15.7%.

For `CCC(C)Nc1ccc(NC(C)CC)cc1` (stereo not given), the growth is 87.9%.

For `O=C(CCCCCCN1CC(=O)N2[C@@H](C3CCCCC3)c3[nH]c4ccccc4c3C[C@H]2C1=O)NO`, the growth is 70.2%.

With `C(/C=C/c1ccccc1)=Nc1ccc(CCc2ccc(N=C/C=C/c3ccccc3)cc2)cc1`, the growth is 75%.

Take `Cc1c2ccccc2nc2c1ccc1cccnc12`: the growth was 84.7%.

On to `Cc1ncc(C(=O)Nc2ccc(CN3CCN(C)CC3)c(C(F)(F)F)c2)cc1C#Cc1cnc(N)c2cnccc12`, for which the growth was -20.7% (active).

For the compound `CC(C)(C)C(=O)/C=C/c1ccc([N+](=O)[O-])cc1`, the growth is 58%.

Regarding `N#Cc1c(-c2ccccc2)nc2c(c(-c3ccccc3)nn2-c2ccccc2)c1-c1ccc(N2CCOCC2)cc1`, the growth was 65.9%.

As for `Cc1ccc(C)n1/C=C/n1c(C)ccc1C`, the growth was 109%.

For `CN(C)Cc1ccc(C(=O)Nc2ccc3ncnc(Nc4ccc(Oc5cccc(F)c5)c(Cl)c4)c3c2)cc1`, the growth is -28.1% (active).

As for `O=c1[nH]cnc2c1C(c1ccc(Br)cc1)c1sc3c(F)cccc3c1O2` (stereo not given), the growth is 95.9%.

Take `CS(=O)(=O)Nc1cncc(-c2ccc3ncnc(Nc4ccc(F)c(Cl)c4)c3c2)c1`: the growth was 8.79% (active).

Consider `Cc1cc(N2CCN(C)CC2)nc(NCc2cc(Nc3ccnc4cc(Cl)ccc34)ccc2F)n1`, for which the growth is -51.3% (active).

On to `COc1ccc(-c2ccc(=O)oc2C#Cc2cc(OC)c(OC)c(OC)c2)cc1O`, for which the growth is 13.6%.

For the compound `COc1cc(/C=C2\C(=O)N(c3c(Cl)cccc3Cl)c3ccccc32)cc(OC)c1OCCCCCCn1c2ccccc2c(=O)c2ccccc21`, the growth is 103%.

As to `CC/C=C1/C(=O)C=C[C@@H]1C/C=C\CCCC(=O)OC`, the growth was 47.8%.

With `COc1ccc2c(c1)c(-c1nonc1-c1cn(C)c3ccc(OC)cc13)cn2C`, the growth was 33.7%.

Consider `C=C1C(=O)O[C@H]2[C@H]1CC/C(COC(=O)/C=C\C(=O)NCc1ccc(Cn3c(=O)sn(-c4ccccc4)c3=O)cc1)=C\CC[C@@]1(C)O[C@@H]21`, for which the growth is 84.3%.

`Cc1nn(-c2ccccc2)c(/N=C/N(C)C)c1/C=C/C(=O)c1ccc(Cl)cc1`: the growth was 95.1%.

As to `C#CC#CC#CC#CC#CC#CC#CC#CCC1OCC(COC(=O)O[C@@H](C(=O)O[C@H]2C[C@@]3(O)[C@@H](OC(=O)c4ccccc4)[C@@H]4[C@]5(OC(C)=O)CO[C@@H]5C[C@H](O)[C@@]4(C)C(=O)[C@H](OC(C)=O)C(=C2C)C3(C)C)[C@@H](NC(=O)c2ccccc2)c2ccccc2)O1` (stereo not given in full), the growth was 17.9%.

On to `COc1ccc(/C=C/C(=O)c2cc3c(N)c(C(=O)Nc4ccc(OC)cc4)sc3nc2C)cc1`, for which the growth was 20.2%.

For `N=C(N)c1ccc(-c2ccc(-c3ccc(Cl)cc3)o2)o1`, the growth is -95.5% (active).

With `COc1ccc(-c2nnc(SCC(=O)Nc3ccc(/C(C)=N\O)cc3)n2-c2ccccc2)cc1OC`, the growth was 34.4%.

As to `Cc1ccc(-c2nc(C#N)c(S(=O)(=O)NCCO)o2)cc1`, the growth was 74%.

As for `N#CC(C#N)N=Nc1ccc(Cl)cc1Cl`, the growth was 106%.

Take `C=CCOC(=O)C1=C(C)NC(=O)NC1c1c(Cl)n(C)c2ccccc12` (stereo not given): the growth is 96.3%.

Take `CCCCCCCCn1ccc2cc(NC(=O)Cn3cc(CN4CCCCCC4)nn3)ccc21`: the growth was -43.6% (active).

`O=C(CN1C(=O)NC2NC(=O)NC21)N/N=C/c1ccc(Cl)cc1Cl` (stereo not given): the growth is 112%.

As for `COc1cc(C2=NN(C(C)=O)C(c3ccc(N(C)C)cc3)C2)cc(OC)c1OC` (stereo not given), the growth is 97.3%.

`COc1cccc(/C=C/C(=O)c2cc3c(N)c(C(=O)Nc4cccc(Cl)c4C)sc3nc2C)c1`: the growth is -78.4% (active).

With `CCCn1c(=S)sc2c1nc(C)n1c(Nc3ccccc3)nnc21`, the growth was 60.9%.

As for `OC(c1ccccc1)(c1ccccc1)c1ccccc1-c1ccccc1`, the growth is 92.8%.

The values are drawn from PubChem BioAssay (NCI).
